Data: PubChem BioAssay AID602247 (The Scripps Research Institute Molecular Screening Center, 2012)
Screen size: about 360,000 compounds; about 80 (0.02%) were called active. The full list was thinned out, with actives kept by preference. Values without a mark were called inactive.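 Rule for the calls: active = activation above the run cutoff, the mean activation of all test compounds plus 3 SD (cut at about 40% in these data); inactive = the rest.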

assay: nonselective calcium activators in parental CHO-K1 cells, primary screen, counter-screen for M1 PAM project, cell-based, Fluo-8 calcium fluorescence, full deck, 1536-well (AID 602247); conditions: parental CHO-K1, ATP EC20, Fluo-8 calcium fluorescence; at 3 µM; stronger effect = higher value; 0% at ATP EC20, 100% at ATP max;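 note: peak over basal fluorescence ratio in a 140 s read after ATP addition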

SMILES	activation
O=C(NC1CC2CCCC(C1)N2C(=O)N1CCCCC1)C1CCCCC1 (stereo not given)	7.85%
COc1cccc(-c2nc3n(n2)C(c2ccccc2Cl)C(C(N)=O)=C(C)N3)c1 (stereo not given)	3.28%
CCOc1ccc(NC(=S)N2CCC(N(C)CC3CCCO3)CC2)cc1 (stereo not given)	23.7%
Cc1ccc(NC(=S)Nc2ncccc2C)c(C)c1	14.7%
COc1ccc(OC)c(NC(=O)CSc2nc3cccnc3n2C)c1	9.99%
COc1ccc(CN2C(=O)CC(Cc3ccc(C)cc3)C2=O)cc1OC (stereo not given)	0.86%
CSc1ccccc1C(=O)OCC(=O)N1CCN(C(C)=O)CC1	15.7%
COc1ccc(NC(=O)NN2CCN(C)CC2)c(OC)c1	15.7%
Nc1scc(-c2ccncc2)c1Cl	13.6%
O=C(OC1CCOC1=O)c1ccc(-c2nc3ccccc3s2)s1 (stereo not given)	10.6%
COCCNC(=O)C1CCN(C(=O)C2CC(=O)N(c3ccc(C)cc3)C2)CC1 (stereo not given)	7.97%
C/C(=N/NC(=O)CSc1ccccn1)c1ccc([N+](=O)[O-])cc1	22.4%
CC(NC(=O)COc1cccnc1[N+](=O)[O-])c1ccc(Cl)cc1Cl (stereo not given)	-1.02%
CC(C)NC(=O)c1ccccc1S(=O)c1ccccc1C#N (stereo not given)	0.52%
CCOc1ccc(S(=O)(=O)N(CC(=O)O)c2ccccc2)cc1	12.9%
NC1=NC2(CCCCC2)N(c2ccc(F)cc2F)C(N)=N1	-9.48%
CN(C)/C=C(\C#N)C(=O)c1cccnc1Oc1ccc(F)cc1F	13.9%
COc1ccc(S(=O)(=O)N2CCOCC2)cc1NC(=O)CSc1ncnc2ccccc12	-10.6%
CCOc1ccccc1NC(=O)NC1CCCCCCC1	20%
O=C(CCS(=O)(=O)c1ccccc1Cl)Nc1ccc(S(=O)(=O)Nc2ncccn2)cc1	7.81%
O=C(NC12CC3CC(CC(C3)C1)C2)N1CCCC(CO)C1 (stereo not given)	11.3%
O=C(OCC(=O)N1CCCCCC1)c1ccc(Cl)nc1	21.8%
CCn1c(O)c(N=NC2=NC(=O)CS2)c2cc(C)ccc21	-3.3%

SMILES	activation
O=C(NCc1ccccc1)C(c1ccco1)N(C(=O)c1csnn1)c1ccccc1F (stereo not given)	-7%
O=C(Nc1cccnc1)c1cc2cc(Br)ccc2oc1=O	-7.52%
OC1CCCN(c2ncnc3c2nnn3Cc2c(F)cccc2Cl)C1 (stereo not given)	20.4%
Cc1ccc(NC(=O)C2(N3CCC3=O)CCCCC2)cc1	30.7%
OCC(O)C1OCOC(C(O)CO)C1O (stereo not given)	-2.45%
CCOc1ccccc1-c1cc(C(=O)N/N=C(\C)c2cccnc2)c2ccccc2n1	15.1%
C#CCCOC(=O)N1C2=NC(C(=O)OC)=C(C(=O)OC)[C@@H]3N(C)c4ccc(OC)cc4[C@]23C[C@H]1C(=O)OC	-12.8%
CCOc1ccc(C(=O)Nc2ccc(S(=O)(=O)NCC3CCCO3)cc2)cc1OCC (stereo not given)	-16.7%
C=CCn1c(COc2ccccc2F)nnc1SCC(=O)N1CC(=O)Nc2ccccc21	15.7%
Cc1ccc(C2NC(=S)NC3=C2N2CCC3CC2)cc1 (stereo not given)	12.6%
CCOc1cc2c(Cl)ncnc2c(OCC)c1OCC	-10.2%
O=C(O)c1cccc2c1C(=O)N(C1CCCCC1)C2	12.5%
CCOc1cc(NC(=O)CCl)c(OCC)cc1NC(C)=O	10.9%
CC(=O)Nc1ccc(NC(=O)C2CCCN2S(=O)(=O)c2cccc(C(F)(F)F)c2)cc1 (stereo not given)	-6.05%
CN(C)/C(CN1CCCCC1)=C1\N=C(c2ccccc2)OC1=O	19.8%
Nc1nc(O)c(CC(=O)O)s1	1.33%
CCOc1cc(/C=N/NC(=O)c2cc(-c3ccccc3)nc3ccccc23)ccc1O	40.7% (active)
O[C@H]1C[C@H](c2ccc(Cl)cc2)N(Cc2cccs2)C[C@@H]1n1cc(C2CC2)nn1	47.2% (active)
COc1ccc(NC(=O)CNc2cc(S(=O)(=O)N3CCOCC3)ccc2N2CCOCC2)c(OC)c1	9.94%
COc1ccccc1NC(=O)C(CC(=O)O)Cc1cc(C)cc(C)c1 (stereo not given)	22.4%
CCc1ccc(N2CC(C(=O)NC3=NCCS3)CC2=O)cc1 (stereo not given)	-0.63%
O=c1cc(CN2CCN(S(=O)(=O)/C=C/c3ccccc3)CC2)c2ccc(O)cc2o1	-3.7%
C/C(=N\NC(=O)COc1ccc(C)cc1[N+](=O)[O-])c1ccc2c(c1)OCCO2	4.27%

SMILES	activation
COc1ccc(-c2ccc(C(=O)NC(C)C)c3occc23)c(C)c1	11%
C/C(N)=C(\C#N)C(=O)NCCc1ccccn1	21.8%
COc1ccc(OC)c(S(=O)(=O)N2CCCC(C(=O)NCCc3ccccc3)C2)c1 (stereo not given)	-2.03%
CC(=O)NC1C(Oc2ccc(C)cc2)OC2COC(c3ccco3)OC2C1O (stereo not given)	-5.49%
CC(CC(=O)N1CCN(S(=O)(=O)c2ccccc2)CC1)n1cncn1 (stereo not given)	23.5%
C/C(CCc1ccccc1)=N\NC(=O)c1ccc(CN2CCOCC2)cc1	10.1%
NC1=NC(=O)C2(COC(c3ccccc3Cl)OC2)S1 (stereo not given)	19%
CC1CCCN(C(C(=O)Nc2ccc(C(C)C)cc2)c2ccc3c(c2)OCO3)C1 (stereo not given)	10.5%
CCCCOc1ccc(C(=O)NCC(=O)OCC(=O)c2c(N)n(C)c(=O)n(C)c2=O)cc1	-1.27%
O=C(CN1CCN(C(=S)NC2CCCC2)CC1)Nc1ccc(Oc2ccccc2)cc1	-1.33%
O=C(/C=N/O)Nc1ccccc1	6.67%
CCOc1cc(C2C(C(=O)OC(C)C)=C(C)NC3=C2C(=O)CCC3)cc([N+](=O)[O-])c1O (stereo not given)	14.9%
O=C(CN(c1ccccc1)S(=O)(=O)c1ccc(Cl)cc1)Nc1ccccc1C(=O)N1CCCC1	8.26%
O=C(CCCCCn1c(=S)[nH]c2ccsc2c1=O)NC1CCCCC1	16.9%
Cc1ccc(C)c(OCCC(=O)Nc2cccc(S(=O)(=O)N3CCCC3)c2)c1	10.7%
NC(=O)C1CCN(Cc2nc3c(Br)cc(Br)cc3c(=O)[nH]2)CC1	8.89%
CN(C)CCCOc1ccc(-c2ccc3nccn3c2)cn1	15.7%
O=[N+]([O-])c1ccc(N2CCN(c3ccc(F)cc3)CC2)cn1	-7.83%
CC(C)CC(=O)c1c[nH]c(C(=O)NCc2ccccc2)c1	0.92%
Fc1cccc(Cc2noc(CN3CCN(c4cnccn4)CC3)n2)c1	10.6%
CC1(C)O[C@@H]2[C@H](O1)[C@@H](CO)O[C@H]2n1c(N2CCCCC2)nc2c(N)ncnc21	11.6%
Cc1cc(C)c(S(=O)(=O)N(C)CC(=O)NCC2CCCO2)c(C)c1 (stereo not given)	-22.7%
CSc1ccc(S(=O)(=O)NCC(=O)OCC(=O)NC2(C#N)CCCCC2)cc1[N+](=O)[O-]	-4.9%

SMILES	activation
O=C(CN1C(=O)NC2(CCCC2)C1=O)Nc1cc(C(F)(F)F)ccc1N1CCOCC1	-14.5%
O=C(N[C@H]1C/C=C\C(c2cccc(F)c2)N(Cc2ccccc2)C(=O)C1)OCC1c2ccccc2-c2ccccc21 (stereo not given in full)	-2.24%
O=C(NNS(=O)(=O)c1ccc([N+](=O)[O-])cc1)C1CCCCC1	-9.25%
C[C@H]([C@@H](O)[C@@H](O)[C@@H](C)C(C)(C)C)[C@H]1CC[C@H]2C3CC[C@H]4C[C@H](OS(=O)(=O)O)[C@@H](OS(=O)(=O)O)C[C@]4(C)[C@H]3CC[C@]12C (stereo not given in full)	46.3% (active)
O=C(Cn1cc(C(F)(F)F)ccc1=O)N/N=C/c1ccc(Cl)cc1Cl	3.42%
COC(=O)c1ccccc1NC(=O)C1(S(=O)(=O)c2ccc(Cl)cc2)CC1	-15%
CC(NC(=O)c1cc2cc(Cl)ccc2oc1=N)c1ccccc1 (stereo not given)	4.16%
CC(C)n1ncc2c(C(=O)NCc3ccccc3CN(C)C)cc(C3CC3)nc21	-12.7%
O=C1c2cccc3cccc(c23)C(=O)N1c1cccc(O)c1	12.7%
COc1ccc(-n2ncc3c2CC(C)(C)CC3NC(=O)CCc2c(C)noc2C)cc1 (stereo not given)	-2.15%
CC1(C(=O)NS(=O)(=O)c2cccs2)CCN1C(=O)Cc1ccc(-c2ccccc2)cc1 (stereo not given)	13%
COc1ccccc1C(=O)N/C(=C/c1ccc2c(c1)OCO2)C(=O)Nc1cccc(C(=O)O)c1	-17.7%
C[C@H](NC(=O)[C@@H]1CCCN1C(=O)[C@@H]1CCCN1C(=O)c1ccccc1)c1ccccc1	20.5%
O=C(CC(NCCN1CCOCC1)C(=O)O)Nc1cccc(Cl)c1 (stereo not given)	20.9%
Cc1ccc(NC(=O)CN(C)C(=O)c2ccc(Br)o2)cc1	-2.97%
Cc1ccc(-c2ccc(C3=CC(=O)CC(C)(C)C3=O)cc2)cc1	8.88%
CCOc1ccccc1NC(=O)C1CCN(S(=O)(=O)c2c(C)nn(C)c2C)CC1	-1.01%
Cc1ccc(CC(=O)Nc2cccc(C#N)c2)cc1	18.7%
Cc1ccc(C)c2[nH]c(=O)c(CN(Cc3cccnc3)C(=S)NCc3ccco3)cc12	-16.3%
O=C(CSc1nnc(-c2cccs2)n1Cc1ccco1)c1ccc2c(c1)OCO2	22.8%
CC(=O)NC1=NC(=O)CS1	15.2%
